Measurements reported in PubChem BioAssay (Tox21).
Records with an inconclusive call do not appear. A call without a number means that no potency is given here. Active and inactive are the calls of the source. Calls come from the whole dose curve; as a rule, active = well fitted curve in the direction sought with a large enough effect in the repeat runs; inconclusive = weak or mixed curves; inactive = no such curve, though single readings can be large; an effect the other way counts as inactive or inconclusive.

Experiment: A CellTox Green Cytotoxicity Assay to monitor cytotoxicity in HEK293 cells - 16 hour (AID 1224888); note: nearly all actives have a fitted effect of over 35% in size
Conditions: CellTox Green fluorescence; series mostly up to 76.8 µM
How it was run: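 HEK293 cells premixed with CellTox Green dye were seeded at 600 cells/well and left 5 h at 37 C/5% CO2 before pin transfer of 23 nL compound in DMSO. Fluorescence from dye bound to dead-cell DNA was read during 40 h treatment.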

Row | SMILES | Potency | activity change
1 | CC(O)C(CO)C(C)O (configuration not stated) | inactive | –
2 | Cc1cc(O)c(Cl)cc1C | inactive | –
3 | CCCCCCCCCCCCCCCCN(C)C | – | 0.327% [at 6.97 µM, stronger effect = higher value] (inactive)
4 | Cc1ccc2ccccc2n1 | inactive | –
5 | CCCCC(CC)COC(=O)CC#N (configuration not stated) | inactive | –
6 | CCCCCCCCCCCBr | inactive | –
7 | COC(=O)C(c1ccccc1Cl)N1CCc2sccc2C1 (configuration not stated) | inactive | –
8 | CCO/C=C1\N=C(c2ccccc2)OC1=O | inactive | –
9 | C=CCN(CC=C)CC=C | inactive | –
10 | CC[N+](C)(CC)CC | inactive | –
11 | C/C(Cl)=C/CCl | inactive | –
12 | C=CC(C)(CCC=C(C)C)OC(=O)C(C)C (configuration not stated) | inactive | –
13 | CCCCC(O)/C=C(C)/C=C/C=C/C(=O)N1CCCC1=O (configuration not stated) | inactive | –
14 | CCOCCOCCOC(C)=O | inactive | –
15 | CC12CCCC=C1C(=O)OC2=O (configuration not stated) | inactive | –
16 | CCCc1ccc(O)c(OC)c1 | inactive | –
17 | COc1cc(OC)cc(OC)c1 | inactive | –
18 | CCCCCCC(=O)c1ccccc1 | inactive | –
19 | CC(=O)SC[C@@H](C)C(=O)N1CCC[C@H]1C(=O)N[C@@H](Cc1ccccc1)C(=O)O | inactive | –

Row | SMILES | Potency | activity change
20 | CN(C)CCc1c[nH]c2ccc(C[C@H]3COC(=O)N3)cc12 | inactive | –
21 | CCCCCCCCS(=O)(=O)O | inactive | –
22 | CC(C)(C)C(=O)NCCCC(=O)O | inactive | –
23 | CC(C)(C)NCC(O)COc1cccc2c1CCC(=O)N2 (configuration not stated) | inactive | –
24 | O=C(c1ccccc1)c1cccc(O)c1 | inactive | –
25 | CCNC(=O)C(C)OC(=O)Nc1ccccc1 (configuration not stated) | inactive | –
26 | Cc1ccccc1OCC(=O)O | inactive | –
27 | Nc1nc(Cl)cc(Cl)n1 | inactive | –
28 | O=C(O)Cc1c(Cl)ccc(Cl)c1Cl | inactive | –
29 | CCCCCC(=O)CC | inactive | –
30 | CC(C)(Sc1cc(C(C)(C)C)c(O)c(C(C)(C)C)c1)Sc1cc(C(C)(C)C)c(O)c(C(C)(C)C)c1 | inactive | –
31 | COc1cc(S(N)(=O)=O)cc(C(=O)O)c1OC | inactive | –
32 | C=CCCCCCCCCCCCCCC | – | -0.657% [at 15.8 µM, stronger effect = higher value] (inactive)
33 | CC(C)(C)c1ccc(C(=O)CCCCl)cc1 | inactive | –
34 | CN(C)CCC[C@@]1(c2ccc(F)cc2)OCc2cc(C#N)ccc21 | inactive | –
35 | O=c1c(O)c(O)c1=O | inactive | –
36 | NNC(=O)CCCCC(=O)NN | inactive | –
37 | Cc1ccc(O)c(C(=O)c2ccccc2)c1 | inactive | –
38 | CCCCCCC(O)CO (configuration not stated) | inactive | –

Experiment: qHTS RealTime-Glo MT Cell Viability Assay in HepG2 cells - 0 hour (AID 1224889); note: nearly all actives have a fitted effect of over 50% in size
Conditions: RealTime-Glo luminescence; series mostly up to 76.8 µM
How it was run: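 HepG2 suspension premixed with RealTime-Glo reagents is plated at 600 cells per well and left 5 h at 37 C/5% CO2. Compounds in DMSO then go in, and bioluminescence reflecting viable cell number is recorded over 40 h.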

Row | SMILES | Potency | activity change, negative = cytotoxicity
39 | CC(O)C(CO)C(C)O (configuration not stated) | inactive | –
40 | Cc1cc(O)c(Cl)cc1C | inactive | –
41 | CCCCCCCCCCCCCCCCN(C)C | – | 4.22% [at 6.97 µM] (inactive)
42 | Cc1ccc2ccccc2n1 | inactive | –
43 | CCCCC(CC)COC(=O)CC#N (configuration not stated) | inactive | –
44 | CCCCCCCCCCCBr | inactive | –
45 | COC(=O)C(c1ccccc1Cl)N1CCc2sccc2C1 (configuration not stated) | inactive | –
46 | CCO/C=C1\N=C(c2ccccc2)OC1=O | inactive | –
47 | C=CCN(CC=C)CC=C | inactive | –
48 | CC[N+](C)(CC)CC | inactive | –
49 | C/C(Cl)=C/CCl | inactive | –
50 | C=CC(C)(CCC=C(C)C)OC(=O)C(C)C (configuration not stated) | inactive | –
51 | CCCCC(O)/C=C(C)/C=C/C=C/C(=O)N1CCCC1=O (configuration not stated) | inactive | –
52 | CCOCCOCCOC(C)=O | inactive | –
53 | CC12CCCC=C1C(=O)OC2=O (configuration not stated) | inactive | –
54 | CCCc1ccc(O)c(OC)c1 | inactive | –
55 | COc1cc(OC)cc(OC)c1 | inactive | –
56 | CCCCCCC(=O)c1ccccc1 | inactive | –
57 | CC(=O)SC[C@@H](C)C(=O)N1CCC[C@H]1C(=O)N[C@@H](Cc1ccccc1)C(=O)O | inactive | –

Row | SMILES | Potency | activity change, negative = cytotoxicity
58 | CN(C)CCc1c[nH]c2ccc(C[C@H]3COC(=O)N3)cc12 | inactive | –
59 | CCCCCCCCS(=O)(=O)O | inactive | –
60 | CC(C)(C)C(=O)NCCCC(=O)O | inactive | –
61 | CC(C)(C)NCC(O)COc1cccc2c1CCC(=O)N2 (configuration not stated) | inactive | –
62 | O=C(c1ccccc1)c1cccc(O)c1 | inactive | –
63 | CCNC(=O)C(C)OC(=O)Nc1ccccc1 (configuration not stated) | inactive | –
64 | Cc1ccccc1OCC(=O)O | inactive | –
65 | Nc1nc(Cl)cc(Cl)n1 | inactive | –
66 | O=C(O)Cc1c(Cl)ccc(Cl)c1Cl | inactive | –
67 | CCCCCC(=O)CC | inactive | –
68 | CC(C)(Sc1cc(C(C)(C)C)c(O)c(C(C)(C)C)c1)Sc1cc(C(C)(C)C)c(O)c(C(C)(C)C)c1 | inactive | –
69 | COc1cc(S(N)(=O)=O)cc(C(=O)O)c1OC | inactive | –
70 | C=CCCCCCCCCCCCCCC | – | 10.7% [at 15.8 µM] (inactive)
71 | CC(C)(C)c1ccc(C(=O)CCCCl)cc1 | inactive | –
72 | CN(C)CCC[C@@]1(c2ccc(F)cc2)OCc2cc(C#N)ccc21 | inactive | –
73 | O=c1c(O)c(O)c1=O | inactive | –
74 | NNC(=O)CCCCC(=O)NN | inactive | –
75 | Cc1ccc(O)c(C(=O)c2ccccc2)c1 | inactive | –
76 | CCCCCCC(O)CO (configuration not stated) | inactive | –

Experiment: A CellTox Green Cytotoxicity Assay to monitor cytotoxicity in HepG2 cells - 8 hour (AID 1224890); note: nearly all actives have a fitted effect of over 45% in size
Conditions: CellTox Green fluorescence; series mostly up to 76.8 µM
How it was run: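 HepG2 cells were seeded together with the CellTox Green dye at 600 cells/well, left 5 h at 37 C/5% CO2, then given compounds in DMSO. Fluorescence from dye bound to dead-cell DNA was read repeatedly over 40 h of treatment at 37 C.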

Row | SMILES | cytotoxicity increase | Potency
77 | CCCCCCCCCCCCCCCCN(C)C | 2.33% [at 6.97 µM] (inactive) | –
78 | Cc1ccc2ccccc2n1 | – | inactive
79 | CCCCC(CC)COC(=O)CC#N (configuration not stated) | – | inactive
80 | CCCCCCCCCCCBr | – | inactive
81 | COC(=O)C(c1ccccc1Cl)N1CCc2sccc2C1 (configuration not stated) | – | inactive
82 | CCO/C=C1\N=C(c2ccccc2)OC1=O | – | inactive
83 | C=CCN(CC=C)CC=C | – | inactive
84 | CC[N+](C)(CC)CC | – | inactive
85 | C/C(Cl)=C/CCl | – | inactive
86 | C=CC(C)(CCC=C(C)C)OC(=O)C(C)C (configuration not stated) | – | inactive
87 | CCCCC(O)/C=C(C)/C=C/C=C/C(=O)N1CCCC1=O (configuration not stated) | – | inactive
88 | CCOCCOCCOC(C)=O | – | inactive
89 | CCCc1ccc(O)c(OC)c1 | – | inactive
90 | CCCCCCC(=O)c1ccccc1 | – | inactive
91 | CC(=O)SC[C@@H](C)C(=O)N1CCC[C@H]1C(=O)N[C@@H](Cc1ccccc1)C(=O)O | – | inactive
92 | CN(C)CCc1c[nH]c2ccc(C[C@H]3COC(=O)N3)cc12 | – | inactive

Row | SMILES | cytotoxicity increase | Potency
93 | CCCCCCCCS(=O)(=O)O | – | inactive
94 | CC(C)(C)C(=O)NCCCC(=O)O | – | inactive
95 | CC(C)(C)NCC(O)COc1cccc2c1CCC(=O)N2 (configuration not stated) | – | inactive
96 | CCNC(=O)C(C)OC(=O)Nc1ccccc1 (configuration not stated) | – | inactive
97 | Cc1ccccc1OCC(=O)O | – | inactive
98 | Nc1nc(Cl)cc(Cl)n1 | – | inactive
99 | CCCCCC(=O)CC | – | inactive
100 | CC(C)(Sc1cc(C(C)(C)C)c(O)c(C(C)(C)C)c1)Sc1cc(C(C)(C)C)c(O)c(C(C)(C)C)c1 | – | inactive
101 | COc1cc(S(N)(=O)=O)cc(C(=O)O)c1OC | – | inactive
102 | C=CCCCCCCCCCCCCCC | 8.14% [at 15.8 µM] (inactive) | –
103 | CC(C)(C)c1ccc(C(=O)CCCCl)cc1 | – | inactive
104 | CN(C)CCC[C@@]1(c2ccc(F)cc2)OCc2cc(C#N)ccc21 | – | inactive
105 | O=c1c(O)c(O)c1=O | – | inactive
106 | Cc1ccc(O)c(C(=O)c2ccccc2)c1 | – | inactive
107 | CCCCCCC(O)CO (configuration not stated) | – | inactive
